This note sets out measurements from PubChem BioAssay (NCI).

Each structure is given as a SMILES string. Several values for one entry are separate records, joined by “and”; a condition that tells them apart may be missing. Equal entries are not always repeated. About 79,000 compounds went through this panel and 15% of them were active in at least one assay; those are over-represented in the sample as a whole. Values without a mark were called inactive. Activity calls are given as the source filed them. Cut-off read from the data, not from the text of the source: active = growth inhibition above about 70%; inactive = the rest.

The nature of test [1]: NCI Yeast Anticancer Drug Screen. Data for the rad50 strain (AID 155).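 Note: 0% = growth of vehicle-only cultures of the same strain.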 As to conditions: S. cerevisiae rad50 strain growth inhibition; at 50.0 µM; active compounds read high. In short, it runs like this: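 A DNA repair-deficient yeast mutant serves as the test organism; compound-induced growth inhibition is calculated against vehicle-treated cells.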
A short description of test [2]: NCI Yeast Anticancer Drug Screen. Data for the mec2-1 strain (AID 157). As to conditions: S. cerevisiae mec2-1 strain, at 50.0 µM, active compounds read high. In short, it runs like this:
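Cells of the genetically defined mec2-1 yeast strain are incubated with test compound. Inhibition of growth is calculated against vehicle-treated controls.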

Test [3] can be described thus: NCI Yeast Anticancer Drug Screen. Data for the sgs1 mgt1 strain (AID 161).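 Note: 0% = growth of cultures given vehicle only.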 As to conditions: S. cerevisiae sgs1 mgt1 strain, at 50.0 µM, active compounds read high. In short, it runs like this:
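Test agents were incubated with a DNA-repair-mutant yeast strain. Growth was then read and compared against vehicle-treated controls.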

Test [4] in a line: NCI Yeast Anticancer Drug Screen. Data for the cln2 rad14 strain (AID 165).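 Note: 0% = growth equal to vehicle treated cultures.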 The note with it: S. cerevisiae cln2 rad14 strain, at 50.0 µM, active compounds read high. A digest of the protocol: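 The screen exposed genetically defined yeast (cln2 rad14) to test compounds and scored growth inhibition relative to vehicle-treated controls.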
Test [5] can be described thus: NCI Yeast Anticancer Drug Screen. Data for the bub3 strain (AID 167). As to conditions: S. cerevisiae bub3 mutant strain, at 50.0 µM, active compounds read high. A digest of the protocol: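 Inhibition values come from growth of compound-treated mutant yeast normalised to vehicle-treated controls.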
Test [6] in a line: NCI Yeast Anticancer Drug Screen. Data for the mlh1 rad18 strain (AID 175). As to conditions: S. cerevisiae mlh1 rad18 strain growth inhibition; at 50.0 µM; active compounds read high. In short, it runs like this: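 Compound-treated yeast growth, normalised to vehicle controls. Strain bears defined DNA repair mutations.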

For `CC(C)CCC1(CC[N+](C)(C)C)C(=O)NC(=O)NC1=O`, the growth inhibition in test [1] is 5.95%; in test [2], -9.85%; in test [3], 6.15%; in test [4], -29.2%; in test [5] it was 10.7%; in test [6] it was -7.05%.

As to `CCOC(=O)/C(=C\c1cccc(F)c1)[Se]c1ccccc1`, the growth inhibition in test [1] is 29.4%; in test [2], 7.15%; in test [3] it was 21.9%; in test [4], 8.3%; in test [5], 46.8%; in test [6], 36.6%.

On to `Cc1ccc(O)cc1`, for which the growth inhibition in test [1] is -27.4%; in test [2] it was 24.1%; in test [3], -22%; in test [4] it was -31.2%; in test [5], 1.1%; in test [6], -30.1%.

Take `COc1cccc(NC2=NCCO2)c1`: the growth inhibition was -17.1% in test [1]; -1.2% in test [2]; -5.95% in test [3]; 3.8% in test [4]; -2.2% in test [5]; -12.2% in test [6].

In the case of `[Fe+5].[O-][Cl+3]([O-])([O-])O.[O-]c1ccccc1C=NCCN1CC1.[O-]c1ccccc1C=NCCN1CC1`, the growth inhibition in test [1] is 1.8%; in test [2], 16%; in test [3], 30.1%; in test [4], 0.3%; in test [5], 37%; in test [6] it was 22.2%.

As to `CCCCOC1OCN(C2CCCCC2)CC1(C)C` (centres undefined), the growth inhibition in test [1] is 13.5%; in test [2] it was 28.1%; in test [3], 27.5%; in test [4], 13.7%; in test [5], 36.8%; in test [6] it was 41.8%.

On to `CC(=O)CC(C)=O.CC(=O)CC(C)=O.CC(=O)CC(C)=O.[Cr]`, for which the growth inhibition in test [1] is 20.2%; in test [2], -8.3%; in test [3] it was 1.05%; in test [4], -27.7%; in test [5] it was 4.3%; in test [6], 13.2%.

As for `[N-]=[N+]=NC1(C(=O)O)CCCC1`, the growth inhibition in test [1] is 0.95%; in test [2], -6.85%; in test [3], -15.4%; in test [4], -14.2%; in test [5], -5.75%; in test [6], -34.8%.

For `CCOP1(=S)NNP(=S)(OCC)NN1` (centres undefined), the growth inhibition is -2.75% in test [1]; -11.5% in test [2]; -3.75% in test [3]; 18.4% in test [4]; 10.2% in test [5]; 8.85% in test [6].

`COC(=O)N/N=C(/CCN1CCCC1)CC(c1ccccc1)c1c(O)c2ccccc2oc1=O` (centres undefined): the growth inhibition was 19.4% in test [1]; -4.45% in test [2]; 10% in test [3]; 9.2% in test [4]; 8.7% in test [5]; 14.9% in test [6].

For `CCC1CC[N-]CC1.CCC1CC[N-]CC1.[Cl][Pt+2][Cl]`, the growth inhibition was -0.95% in test [1]; 14.8% in test [2]; 73% (active) in test [3]; -42.5% in test [4]; 18.1% in test [5]; 48.8% in test [6].

On to `OCC(O)C(O)CO` (centres undefined), for which the growth inhibition in test [1] was 6.7% and 6.95%; in test [2] it was -0.55% and 8.95%; in test [3] it was 3.55% and 0.4%; in test [4], -61.8% and 20.8%; in test [5], 12.1% and 24.6%; in test [6] it was -1.05% and 0.1%.

For the molecule `N#CCCCBr`, the growth inhibition in test [1] is -2.7%; in test [2], -15.8%; in test [3], 7.2%; in test [4] it was -13.8%; in test [5], -2%; in test [6], 11.8%.

With `CC(C)(Cl)[N+](=O)[O-]`, the growth inhibition is -3.35% in test [1]; -13.3% in test [2]; 6.65% in test [3]; -1.7% in test [4]; -5.45% in test [5]; 16.6% in test [6].

In the case of `Cc1ccc(S(=O)(=O)CC([Se]C#N)c2ccccc2)cc1` (centres undefined), the growth inhibition in test [1] is -21.1%; in test [2], 2.2%; in test [3], -15.1%; in test [4], -3.9%; in test [5], -6.1%; in test [6], 1.45%.

Turning to `CNc1cc(Cl)c(C#N)c(Cl)c1`, the growth inhibition is -2.6% in test [1]; -2.7% in test [2]; -0.7% in test [3]; -39.2% in test [4]; -24.6% in test [5]; 9.25% in test [6].

Consider `CC(=O)N[C@@H](C[S-])C(=O)O.O=[N+]([O-])O.[Ag+]`, for which the growth inhibition is -1.95% in test [1]; 0.95% in test [2]; 53.8% in test [3]; 25.1% in test [4]; 19.9% in test [5]; 21.1% in test [6].

Consider `[Cu+2].[O-]c1ccc2ccccc2c1N=Nc1ccccc1.[O-]c1ccc2ccccc2c1N=Nc1ccccc1`, for which the growth inhibition in test [1] was -70.1%; in test [2], -13.1%; in test [3], -13.1%; in test [4], -15.9%; in test [5], 2.4%; in test [6], -12.2%.

As to `CC(Cl)C(=O)OC(C)(C)Cl` (centres undefined), the growth inhibition is 19.9% in test [1]; 25.7% in test [2]; 11.7% in test [3]; 11.1% in test [4]; 17% in test [5]; 3.05% in test [6].
